Results filed as inconclusive are left out. The source made the active and inactive calls. Unless noted, calls follow the shape of the dose curve; as a rule, active = well fitted curve in the direction sought with a large enough effect; inconclusive = small, poorly fitted or top-dose-only effect, or another doubt; inactive = no such curve, though single readings can be large; an effect the other way counts as inactive or inconclusive.
Key:
[1] = High-throughput drug toxicity screening in the BPDCN cell line Gen2.2 (AID 1224824; call rule not given here;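 also: cells exposed to compounds for 48 h before reading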); conditions: Gen2.2 BPDCN cells; at 45.8 µM (top of the series) unless noted
Procedure, shortened: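 Readout is ATP luminescence from Gen2.2 cells after two days of drug exposure in serum-containing medium at 37 °C. Values express percent activity, with vehicle defining full signal and 9.2 uM bortezomib defining zero.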

[2] = High-throughput drug toxicity screening in the BPDCN cell line Cal-1 (AID 1224825; call rule not given here); conditions: Cal-1 BPDCN cell viability, qHTS; at 45.8 µM (top of the series) unless noted
Procedure, shortened: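 Exponentially growing Cal-1 cells, 500 per well in phenol red-free RPMI with 10% FBS, were exposed to compounds for 48 h at 37 °C, 5% CO2. Viability was read by CellTiter-Glo luminescence and normalised to DMSO (100%) and 9.2 uM bortezomib (0%).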

[3] = qHTS assay for measurement of the activity of small molecule inhibitors on Zika virus induced Caspase-3 activity in human iPSC derived neural progenitor cells (hNPCs) (AID 1224857); also: nearly all actives have a fitted effect of over 65% in size; also: potency is read from the fitted curve at half-maximal effect
Procedure, shortened: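 In medium with heparin 2 ug/ml and cyclopamine 2 uM, hNPCs (350 cells/well) received compound for one hour and then Zika virus at 2 FFU/cell; caspase activity was measured by Caspase-Glo 3/7 luminescence 6 h post-infection.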

[4] = qHTS assay for measurement of the activity of small molecule inhibitors on Zika virus induced Caspase-3 activity in human astrocytoma cells (AID 1224859);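 also: plate controls were ZIKV-infected untreated cells for no effect and uninfected cells for full effect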
Procedure, shortened: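 A cell-based luminescent caspase-3/7 assay used SNB-19 cells infected with ZIKV (2 FFU/cell) for 6 h following 1 h compound pretreatment.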

[5] = qHTS Screen of the MIPE 4.0 Collection Against Ewings Sarcoma (RDES) (AID 1259252); also: nearly all actives have a fitted effect of over 35% in size; also: potency is read from the fitted curve at half-maximal effect
Procedure, shortened: (§1)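 Measured: ATP luminescence (CellTiter-Glo) 10 min after reagent addition, following 48 h drug treatment. Relative luciferase units converted to percent activity, with no-cell wells as full and DMSO wells as zero inhibition.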

[6] = qHTS Screen of the MIPE 4.0 Collection Against Ewings Sarcoma (EW8) (AID 1259255); also: nearly all actives have a fitted effect of over 35% in size; also: potency is read from the fitted curve at half-maximal effect;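 as to viability: 100% = DMSO-treated cells and 0% = medium-only wells without cells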
Procedure, shortened: as §1

[7] = qHTS Screen of the MIPE 4.0 Collection Against Ewings Sarcoma (TC32) (AID 1259256); also: nearly all actives have a fitted effect of over 45% in size; also: potency is read from the fitted curve at half-maximal effect
Procedure, shortened: as §1

[8] = qHTS profiling for inhibitors of Plasmodium falciparum (HB3) proliferation (AID 743324); conditions: Plasmodium falciparum HB3 blood-stage proliferation; at 28.7 µM (top of the series) unless noted;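 also: 100% = DMSO vehicle wells and 0% = artemisinin-treated control wells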
Procedure, shortened: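 P. falciparum HB3 grown in erythrocytes (0.3% parasitemia, 2.5% hematocrit final) with compound for 72 h at 37 C, 5% CO2. Parasite DNA detected by SYBR Green after saponin/triton lysis overnight; normalized to 0.29 uM artemisinin and DMSO.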

[9] = qHTS profiling of the MIPE4 collection as inhibitors of Plasmodium falciparum (3D7) proliferation (AID 743344; call rule not given here;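 also: scaled between DMSO vehicle wells and 0.29 µM artemisinin as full inhibition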); conditions: P. falciparum 3D7 in erythrocytes, SYBR Green DNA fluorescence, 72 h; at 28.5 µM (top of the series) unless noted
Procedure, shortened: (§2)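 Erythrocytes infected with P. falciparum (0.3% parasitemia, 2.5% hematocrit) incubated with compounds 72 h at 37 C, 5% CO2. Lysis with saponin/Triton buffer containing SYBR Green I, overnight at room temperature in the dark; DNA fluorescence (485/535 nm) normalised to 0.29 uM artemisinin and DMSO.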

[10] = qHTS profiling of the MIPE4 collection as inhibitors of Plasmodium falciparum (DD2) proliferation (AID 743345; call rule not given here); conditions: P. falciparum Dd2 in erythrocytes, SYBR Green DNA, 72 h; at 28.5 µM (top of the series) unless noted
Procedure, shortened: as §2

[11] = qHTS profiling of the MIPE4 collection as inhibitors of Plasmodium falciparum (DD2) proliferation (Rep 2) (AID 743346; call rule not given here); conditions: P. falciparum Dd2 in erythrocytes, SYBR Green DNA, 72 h; at 28.5 µM (top of the series) unless noted
Procedure, shortened: as §2

[12] = qHTS profiling of the MIPE4 collection as inhibitors of Plasmodium falciparum (HB3) proliferation (AID 743347; call rule not given here;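 also: plate controls were DMSO vehicle wells for no effect and artemisinin wells for full effect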); conditions: P. falciparum HB3 in erythrocytes, SYBR Green DNA, 72 h; at 28.5 µM (top of the series) unless noted
Procedure, shortened: as §2

[13] = qHTS Screen of the MIPE 4.0 Collection Against Ewings Sarcoma (TC71) (AID 1259253); also: nearly all actives have a fitted effect of over 40% in size; also: potency is read from the fitted curve at half-maximal effect
Procedure, shortened: as §1

[14] = Identifying Small Molecule Inhibitors of Pancreatic Cancer Stem Cells (A2780, Spheroid) (AID 1259357); conditions: Potency: A2780 spheroid viability;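 also: spheroids pre-formed over 14 days in stem cell medium on hydrogel; compound exposure lasted 48 h before the ATP luminescence read; 100% = DMSO treated cells and 0% = wells without cells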
Procedure, shortened: (§3)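 Spheroids grown 14 days in stem cell media on nonadherent hydrogel before screening; cells attached 4 h, then compound exposure 48 h at 37C, 5% CO2. CellTiter-Glo luminescence normalized to DMSO (no inhibition) and no-cell wells (full inhibition).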

[15] = Identifying Small Molecule Inhibitors of Pancreatic Cancer Stem Cells (SN12C, Adherent) (AID 1259358);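 also: cell survival measured after 48 h of compound exposure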
Procedure, shortened: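 After a 4 h attachment period, compounds were pinned into wells and cultures held 48 h under standard incubator conditions. Viability was then measured as CellTiter-Glo luminescence following 10 min at room temperature.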

[16] = Identifying Small Molecule Inhibitors of Pancreatic Cancer Stem Cells (SN12C, Spheroid) (AID 1259360); conditions: Potency: SN12C spheroid viability;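 also: 100% = DMSO-treated cells and 0% = wells without cells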
Procedure, shortened: as §3

SMILES | cell viability, % of control (lower = more cytotoxic) [1] [%] | viability (% of control) [2] [%] | Potency [3] | Potency [4] | Potency [5] | Potency [6] | Potency [7] | remaining proliferation (% of control), lower = more inhibition [8] [%] | parasite growth, % of DMSO control [9] [%] | parasite growth remaining, % of DMSO control (lower = more inhibition) [10] [%] | parasite growth, % of control (lower = inhibition) [11] [%] | growth, % of control [12] [%] | Potency [13] | Potency [14] | Potency [15] | Potency [16]
Cc1cn([C@@H]2C[C@@H](O)[C@H](CO)O2)c(=O)[nH]c1=O | 159 | 69.5 | inactive | inactive | inactive | inactive | inactive |  |  |  |  |  |  |  |  | 
CC(=O)NCCC(=O)N[C@@H](CCC(N)=O)C(=O)N[C@@H](CO)C(=O)N[C@@H](CCC(N)=O)C(=O)N[C@@H](CCC(N)=O)C(=O)N[C@H](C(=O)N[C@@H](Cc1ccccc1)C(=O)N[C@]1(C)CCCCCCC=CCCC[C@@](C)(C(=O)N[C@@H](CCC(N)=O)C(=O)N[C@@H](CC(N)=O)C(N)=O)NC(=O)[C@H](CC(C)C)NC(=O)[C@H](CC(C)C)NC(=O)[C@@H](CCCNC(=N)N)NC(=O)[C@H](Cc2c[nH]c3ccccc23)NC(=O)[C@H](CC(C)C)NC(=O)[C@H](CC(N)=O)NC1=O)[C@H](C)O | 27 | 78.7 | inactive | inactive | 18.7 µM (active) |  |  | 66.8 | 86.3 | 41.2 | 28.5 | 30.1 | 20.9 µM (active) | inactive | inactive | inactive
CN1C(=O)C[C@H](C(=O)N[C@@H](Cc2cnc[nH]2)C(=O)N2CCC[C@@H]2C(N)=O)NC1=O | 61 | 29.3 | inactive | inactive | 20.9 µM (active) |  |  |  |  | 33.3 |  |  | 20.9 µM (active) |  |  | 
COc1ccc(CCN(C)CCCOc2ccc(S(=O)(=O)c3[nH]c4ccccc4c3C(C)C)cc2)cc1OC | 14.1 | 9.08 | inactive | inactive | inactive |  |  | -1.05 | 31.8 | 26.3 | 16.3 | 42.9 | inactive |  |  | 
C[C@@H](N)c1ccc(C(=O)Nc2ccnc3[nH]ccc23)cc1 | 6.34 | 12.2 | 26.4 µM (active) | inactive | 18.7 µM (active) |  |  |  | 49.7 | 78.2 | 49.3 | 67.7 | 16.6 µM (active) |  |  | 
CCCCC[C@H](O)C=C[C@H]1[C@H](O)CC(=O)[C@H]1CC=CCCCC(=O)O | 31.5 | 23.7 | inactive | inactive | inactive |  | 20.9 µM (active) |  | 86 | 11.2 |  | 103 | 18.7 µM (active) |  |  | 
O=C(Nc1cccc(Cl)c1)Nc1ncc(CCNc2ncnc3ccsc23)s1 | 122 | 20.2 | inactive | inactive | 1.18 µM (active) | 235 nM (active) | 0.296 µM (active) | -0.601 | 15.2 | 67.5 |  | 5.75 |  |  | inactive | 
C#C[C@]1(O)CC[C@H]2[C@H]3CCc4cc(OC)ccc4[C@H]3CC[C@@]21C | 211 | 98 | inactive | inactive | 20.9 µM (active) |  |  |  | 76.5 | 98.2 |  | 87.7 | 29.6 µM (active) |  |  | 
O=C(Nc1cccc2c(=O)cc(-c3nn[nH]n3)oc12)c1ccc(OCCCCc2ccccc2)cc1 | 51.3 | 26.2 | inactive | inactive | 16.6 µM (active) |  | 18.7 µM (active) |  | 8.12 | 31.5 | 15.1 | 7.59 | 18.7 µM (active) |  |  | 

— PubChem BioAssay (NCATS)
